The results in this text go back to PubChem BioAssay AID2156 (Johns Hopkins Ion Channel Center, 2009).

The campaign covered roughly 310,000 compounds. About 3,400 (1.1%) were called active.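 The calls were made as follows: active = fluorescence ratio B-score at most minus 3 library SDs, with starting brightness B-score within 2 library SDs (cut at about -5.5 in these data); inactive = the rest, inconclusive results apart.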 For the sample, actives were picked, then their nearest neighbours and some compounds at random.

Sequence of Potassium voltage-gated channel subfamily KQT member 2 (Rattus norvegicus) (O88943 whole entry, looked up): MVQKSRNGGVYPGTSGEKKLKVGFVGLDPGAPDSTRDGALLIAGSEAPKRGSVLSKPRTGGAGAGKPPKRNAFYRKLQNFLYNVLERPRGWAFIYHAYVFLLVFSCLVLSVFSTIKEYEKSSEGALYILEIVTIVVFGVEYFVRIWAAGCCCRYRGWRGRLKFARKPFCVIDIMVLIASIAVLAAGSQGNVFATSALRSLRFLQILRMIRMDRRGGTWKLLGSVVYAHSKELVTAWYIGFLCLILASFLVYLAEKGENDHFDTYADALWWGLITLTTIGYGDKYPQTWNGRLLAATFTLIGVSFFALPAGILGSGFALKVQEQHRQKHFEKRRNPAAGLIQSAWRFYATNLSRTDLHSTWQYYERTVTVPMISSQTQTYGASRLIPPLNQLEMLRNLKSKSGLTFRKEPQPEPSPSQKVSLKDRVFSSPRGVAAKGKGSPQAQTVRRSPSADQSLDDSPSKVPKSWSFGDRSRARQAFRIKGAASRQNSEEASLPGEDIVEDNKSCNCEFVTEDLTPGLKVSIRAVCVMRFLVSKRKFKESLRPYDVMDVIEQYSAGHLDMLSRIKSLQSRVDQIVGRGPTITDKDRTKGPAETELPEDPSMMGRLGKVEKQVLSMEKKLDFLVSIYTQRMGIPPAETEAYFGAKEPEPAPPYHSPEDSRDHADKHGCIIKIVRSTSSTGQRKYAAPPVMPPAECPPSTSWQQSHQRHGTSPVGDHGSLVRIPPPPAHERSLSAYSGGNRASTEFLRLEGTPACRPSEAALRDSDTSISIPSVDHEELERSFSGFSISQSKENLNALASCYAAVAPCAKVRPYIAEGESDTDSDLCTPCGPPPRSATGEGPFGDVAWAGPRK

This test concerns the target Potassium voltage-gated channel subfamily KQT member 2 (Rattus norvegicus) (UniProt O88943). The experiment in a line: KCNQ2 channel blockers in CHO-K1 cells – cell-based, FluxOR thallium flux, B-score, primary screen (AID 2156). Particulars: 20 min, at 10 µM; active compounds read low.
For the molecule `O=C1N[C@@H](Cc2ccccc2)C(=O)N2[C@H]1C[C@]1(Br)c3ccccc3N(S(=O)(=O)c3ccccc3)[C@H]21`, the B-score entry is “inactive”.

`Cc1cc(Nc2ccc(Br)cc2)nc2ccccc12`: the B-score result was “inactive”.

With `CCOC(=O)CN(C)Cc1c[nH]c2ccccc12`, the B-score entry is “inactive”.

`CC(C)NC(=O)c1ccc(Cl)cc1Cl`: the B-score entry was “inactive”.

On to `CCCCn1c(N)c(N(CC(C)C)C(=O)c2cnc(C)cn2)c(=O)[nH]c1=O`, for which the B-score result is “inactive”.

For `O=C(CSc1nc2ccccc2o1)N1c2ccccc2Sc2ccc(Cl)cc21`, the B-score is -3.87 (inactive).

Regarding `COc1ccc(N2CC(NS(=O)(=O)c3ccc4ccccc4c3)CC2=O)cc1` (configuration not stated), the B-score is -0.16 (inactive).

For the molecule `N#Cc1cccc(OC(=O)c2ccc3c(=O)n4c(nc3c2)CCC4)c1`, the B-score was -0.01 (inactive).

Consider `Fc1ccc2[nH]c3c(N4CCSCC4)ncnc3c2c1`, for which the B-score is -10.1 (active).

On to `Cc1ccccc1NC(=O)CNc1ccccc1N1CCCCC1`, for which the B-score was -5.56 (active).

On to `CC(=O)N1N=C(c2ccccc2)OC1c1cccnc1` (configuration not stated), for which the B-score result was “inactive”.

With `CC1(c2cccc([N+](=O)[O-])c2)CC(C)(C)N(C(=O)c2ccccc2)c2ccccc21` (configuration not stated), the B-score is -7.53 (active).

Consider `O=C(NCc1ccccc1)C(c1ccco1)N(C(=O)c1csnn1)c1ccccc1F` (configuration not stated), for which the B-score was -6.27 (active).

Regarding `CCn1c(SC(C)C(=O)Nc2ccc(N3CCOCC3)cc2)nnc1-c1ccco1` (configuration not stated), the B-score result is “inactive”.

For `O=C(COC(=O)c1ccccc1Br)Nc1nnc(-c2ccccc2)o1`, the B-score was -0.06 (inactive).

With `CCOC(=O)c1c(NC(=O)C(C)Sc2c[nH]c3ccccc23)sc2c1CCC2` (configuration not stated), the B-score was -4.14 (inactive).

For `O=C(CN1C(=O)c2ccccc2C1=O)NCc1ccc(C(=O)O)cc1`, the B-score is -0.02 (inactive).

On to `O=C(COC(=O)c1ncc(Cl)c(Cl)c1Cl)NCc1cccs1`, for which the B-score is -2.02 (inactive).

For `CCOc1cc(N2CCOCC2)c(OCC)cc1NC(=O)c1ccc(C)s1`, the B-score is -6.48 (active).

For `CCCCCCOc1ccc(OC(=O)c2cccnc2)cc1`, the B-score result was “inactive”.

For `CN(C1CCS(=O)(=O)C1)S(=O)(=O)c1ccc2ccccc2c1` (configuration not stated), the B-score was -0.6 (inactive).

With `CCOC(=O)c1c(NC(=O)Cn2nc(C(F)(F)F)cc2C)sc2c1CCC2`, the B-score is -0.09 (inactive).

Consider `Cc1ccccc1NC(=O)Nc1ccccc1N1CCCCC1`, for which the B-score entry was “inactive”.

Consider `CC(=O)CC(CC(=O)NC1CCCCC1)c1ccccc1` (configuration not stated), for which the B-score entry was “inactive”.

On to `Cc1ccc(NC(=O)C2CC(=O)N(c3ccc4c(c3)OCCO4)C2)cc1S(=O)(=O)N1CCCCCC1` (configuration not stated), for which the B-score is -1.45 (inactive).

On to `COc1cc(N)c(Cl)cc1C(=O)OCC(=O)c1ccc2c(c1)NC(=O)CO2`, for which the B-score result was “inactive”.

In the case of `O=C(Nc1ccccc1-c1ccccc1)c1ccccc1[N+](=O)[O-]`, the B-score was -3.5 (inactive).

Consider `Cc1cc(NC(=O)CSC2=NS(=O)(=O)c3cc(Cl)ccc3N2)no1`, for which the B-score is -0.31 (inactive).

In the case of `Cc1ccc2cc(CCNC(=O)c3c(-c4ccccc4Cl)noc3C)c(=O)[nH]c2c1`, the B-score is -1.13 (inactive).

For the molecule `O=C(c1cccc(F)c1)N1CCN(c2ccc([N+](=O)[O-])c(N3CCCCC3)c2)CC1`, the B-score was -0.07 (inactive).

`Cc1ccc(NC(=O)CSc2nnc(COc3ccccc3C)o2)cc1`: the B-score entry is “inactive”.

For the molecule `Cc1cc(NC(=O)C(C)SCC(=O)Nc2ccccc2N2CCCCC2)no1` (configuration not stated), the B-score entry is “inactive”.

As to `CCCCn1c(N)c(N(Cc2ccccc2OC)C(=O)COc2cc(C)ccc2Cl)c(=O)[nH]c1=O`, the B-score was -0.97 (inactive).

As to `Clc1ccc(CSc2nnc(/C=C/c3ccccc3)o2)c(Cl)c1`, the B-score is -5.38 (inactive).

On to `Cc1ccc(S(=O)(=O)N(C)C)cc1NC(=O)COC(=O)/C=C/c1cccs1`, for which the B-score entry was “inactive”.

Consider `CC1CCCCC1NC(=O)c1cc(=O)[nH]c2ccccc12` (configuration not stated), for which the B-score is -0.66 (inactive).

`COc1ccccc1NC(=O)COC(=O)c1ccccc1SCC(=O)N1CCCC1`: the B-score result is “inactive”.

As to `Cc1ccc(Cl)c(OCC(=O)N(C)CC(=O)Nc2ccc(N3CCOCC3)cc2)c1`, the B-score result is “inactive”.

Consider `O=S(=O)(Nc1ccc(-c2ccc(N3CCOCC3)nn2)cc1)c1cc(Cl)ccc1Cl`, for which the B-score is -0.08 (inactive).

Regarding `CCOC(=O)c1c(NC(=O)CCC(=O)NCc2ccco2)sc2c1CCCC2`, the B-score result was “inactive”.

As to `O=C(NCCS(=O)(=O)N1CCN(c2ccc(F)cc2)CC1)c1ccc2c(c1)OCO2`, the B-score result was “inactive”.

With `N#CCCN(C(=O)COC(=O)c1ccc(S(=O)(=O)N2CCCCCC2)cc1)c1ccccc1`, the B-score result is “inactive”.

With `O=C(c1cccc(C(=O)N2CCN(c3ccc(F)cc3)CC2)c1)N1CCN(c2ccc(F)cc2)CC1`, the B-score is -6 (active).

Regarding `Cc1ccc2nc(SCC(=O)Nc3cccc4ccccc34)nc(=O)n2c1`, the B-score is -0.48 (inactive).

As for `Cc1cc(NC(=O)C(C)N2C(=O)c3ccccc3S2(=O)=O)no1` (configuration not stated), the B-score is -0.8 (inactive).

As for `OCCCNc1nc(-c2ccccc2)c2cc(Cl)ccc2n1`, the B-score entry is “inactive”.

On to `Cc1ccc(N=C2SCCCN2C(=O)c2cccc(N3C(=O)CCC3=O)c2)cc1Cl`, for which the B-score entry is “inactive”.

For `Cc1cc(OCC(=O)Nc2c(C)n(C)n(-c3ccccc3)c2=O)ccc1[N+](=O)[O-]`, the B-score was -0.54 (inactive).

Turning to `COc1cc(C(=O)N(C)Cc2cccc(OC)c2OC)ccc1OCC(=O)Nc1cccc(C(F)(F)F)c1`, the B-score is -4.11 (inactive).

As to `Cc1ccc(Cc2nnc(SCC(=O)Nc3ccc(C)cc3C)[nH]c2=O)cc1`, the B-score entry is “inactive”.

For the molecule `O=C(Nc1ccc(S(=O)(=O)N2CCCCC2)cc1)C1CCN(C(=O)c2ccc(F)cc2)CC1`, the B-score is -0.91 (inactive).

With `Cc1cccc(-c2nc(Nc3ccc(O)cc3)c3ccccc3n2)c1`, the B-score was -3.05 (inactive).

With `Nc1cccnc1Sc1ccccc1`, the B-score entry is “inactive”.

With `CCOC(=O)CC1(NC(=O)c2cc(COc3cncc(Cl)c3)on2)CCCCC1`, the B-score was -1.68 (inactive).

Regarding `Cc1cc(C(=O)Nc2ccccc2N2CCOCC2)c2ccccc2n1`, the B-score is -6.19 (active).

For the molecule `CC(c1ccco1)N(C(=O)Nc1ccccc1)C1CCCCC1` (configuration not stated), the B-score was -5.91 (active).

For the molecule `Cc1ccc(SCC(=O)Nc2ccc3c(c2)OCCO3)cc1`, the B-score entry was “inactive”.

Turning to `O=C(CN1CCN(c2ccc(O)cc2)CC1)NC1CCCc2ccccc21` (configuration not stated), the B-score was -0.25 (inactive).

On to `COc1ccccc1C(=O)NC(=O)COC(=O)C1CC1`, for which the B-score result is “inactive”.

Regarding `CCOc1ccc(CN(Cc2ccco2)S(=O)(=O)c2ccc(-n3cnnn3)c(OC)c2)cc1`, the B-score entry is “inactive”.

`O=C(NCc1ccccn1)Nc1ccc(Cl)cc1`: the B-score result is “inactive”.

In the case of `Cc1ccc(S(=O)(=O)N(C)C)cc1NC(=O)COC(=O)c1c(C)noc1C`, the B-score was -0.34 (inactive).

Turning to `CCC1(c2ccccc2)NC(=O)N(CC(=O)Nc2ccccc2C(=O)NC2CCCC2)C1=O` (configuration not stated), the B-score result is “inactive”.

Regarding `C=CCn1c(SCc2csc(C)n2)nc2scc(-c3ccc(C)o3)c2c1=O`, the B-score was -5.75 (active).

For the molecule `COc1ccc(S(=O)(=O)N2CCCCC2)cc1NC(=O)C1CC(=O)N(c2ccc3c(c2)OCCO3)C1` (configuration not stated), the B-score was -0.27 (inactive).

Regarding `Cc1ccc(C(C)C)cc1OCC(=O)Nc1ccccc1N1CCCC1`, the B-score was -8.31 (active).

`C=CCn1c(SCC(=O)/C(C#N)=C(\C)N)nc2sc(C)c(C)c2c1=O`: the B-score was -7.77 (active).

Regarding `Cc1ccc(S(=O)(=O)N2CCN(C(=O)c3ccc(-n4cncn4)c([N+](=O)[O-])c3)CC2)cc1`, the B-score was -0.29 (inactive).

Consider `O=C(Nc1ccccc1Cl)Nn1cnnc1`, for which the B-score entry was “inactive”.

Take `CCN(CC)c1ccc(NC(=O)c2ccc(=O)[nH]c2)cc1S(=O)(=O)Nc1ccc(OC)cc1`: the B-score is -0.01 (inactive).

As to `Fc1cccc(Cl)c1CSc1ccc(-c2ccco2)nn1`, the B-score was -0.68 (inactive).

`Cc1ccc(C(=O)NC2CCCC(C)C2C)cc1S(=O)(=O)N1CCCCC1` (configuration not stated): the B-score was -3.09 (inactive).

In the case of `CCOc1ccc(CN(Cc2ccco2)C(c2cccs2)c2nnnn2C(C)(C)C)cc1` (configuration not stated), the B-score is -6.35 (active).

With `COc1ccc(-c2n[nH]c(C)c2-c2ccccc2OC)c(O)c1`, the B-score result was “inactive”.

Consider `COc1ccc(NS(=O)(=O)c2ccc(C)c(C(=O)NNC(=O)c3csc(N4CCOCC4)n3)c2)cc1`, for which the B-score was -0.78 (inactive).

For `Cc1ccc(S(=O)(=O)CC(=O)NC(C)c2ccccc2)cc1` (configuration not stated), the B-score is -0.01 (inactive).

On to `Clc1cccc(-c2nc3nc4ccccc4nc3n2Cc2ccco2)c1`, for which the B-score was -9.06 (active).

On to `Cc1onc(-c2ccccc2Cl)c1C(=O)NCCn1ccc2ccccc21`, for which the B-score is -5.59 (active).

In the case of `CC(=O)Nc1ccc(NC(=O)CSc2nnnn2C2CCCCC2)cc1`, the B-score was -0.45 (inactive).

Regarding `CC(C)n1c(NCc2c[nH]c3ccccc23)nc2ccccc21`, the B-score is -8.14 (active).

Take `COc1ccc(F)cc1S(=O)(=O)NCC(c1ccc2c(c1)OCO2)N1CCN(C)CC1` (configuration not stated): the B-score is -0.58 (inactive).

Turning to `COCCCN(C(=O)CSCc1ccc(C)cc1)c1c(N)n(Cc2ccccc2)c(=O)[nH]c1=O`, the B-score result was “inactive”.

As to `COc1cc(C(=O)OCC(=O)N(CC(C)C)C2CCS(=O)(=O)C2)ccc1OCC(C)C` (configuration not stated), the B-score result is “inactive”.

Take `COc1ccc(C(=O)CN2C(=O)NC3(CCc4ccccc43)C2=O)c(OC)c1` (configuration not stated): the B-score result was “inactive”.

Consider `CN1CCN(C(=O)C2=C[C@H](c3ccc4c(c3)OCO4)C[C@H](OCc3ccc(CO)cc3)O2)CC1`, for which the B-score was -0.01 (inactive).

On to `O=C(CNC(=O)C12CC3CC(CC(C3)C1)C2)OCC(=O)N1CCCCC1`, for which the B-score entry is “inactive”.

Turning to `O=C(Nc1cc(Cl)ccc1N1CCOCC1)c1ccc(N2CCCC2=O)cc1`, the B-score result was “inactive”.

For `CC(Oc1ccc(F)cc1)C(=O)Nc1ccccc1C(=O)NC1CC1` (configuration not stated), the B-score is -1.68 (inactive).

On to `COCCN1C(=O)c2oc3c(C)cc(C)cc3c(=O)c2C1c1cccc(O)c1` (configuration not stated), for which the B-score is -6.4 (active).

Consider `O=C(Nc1cccc(F)c1)NC1CCCc2ccccc21` (configuration not stated), for which the B-score is -5.61 (active).

Take `COc1ccc2sc(N(CCCN(C)C)C(=O)c3ccc(S(=O)(=O)N(C)C4CCCCC4)cc3)nc2c1`: the B-score result was “inactive”.

With `Cc1sc(NC(=O)c2ccc3ncsc3c2)c(C(N)=O)c1C`, the B-score entry was “inactive”.
